# Experimental data from PubChem BioAssay AID2314 (National Center for Advancing Translational Sciences (NCATS), 2010).
# Hit rate of the full screen: of about 300,000 compounds, about 37,000 (12%) were called active. No stated cut-off is given here; in the data, active means max response mostly above about 13% (no sharp cut-off); inactive means mostly below about 14%. Shown is part of a subset that was picked to be rich in actives.
# Assay: Cycloheximide Counterscreen for Small Molecule Inhibitors of Shiga Toxin; further: read at 38.3 µM for the half of the compounds with a filed dose; 0% is about no effect
# Conditions: cell reporter, cycloheximide protein synthesis inhibition counterscreen; stronger effect = higher value
row,SMILES,max response
1,COc1cccc(NC(=O)Cn2c3ccc(F)cc3c3nc4n(c(=O)c32)CCS4)c1,4.56% (inactive)
2,Cn1ncc(Br)c1C(=O)NCc1cccs1,2.99% (inactive)
3,CCOc1ccc(C2c3[nH]c4ccccc4c3CCN2Cc2cccn2-c2ncccn2)cc1 (stereo unspecified),0.0691% (inactive)
4,COc1cccc(NC(=O)N2CCC(NC(=O)C(Cc3cccc(C)c3)NC(C)=O)CC2)c1 (stereo unspecified),-0.694% (inactive)
5,COc1ccc(-c2csc(NC(=O)COC(=O)c3ccc(Br)o3)n2)cc1,33.7% (active)
6,CCCc1ccc(OCCNC(=O)c2ccccc2Br)cc1,16.2% (active)
7,O=c1oc(-c2ccco2)nc2sc3c(c12)CCCCC3,15% (active)
8,Cc1oc(-c2ccccc2Cl)[n+]([O-])c1C,-1.24% (inactive)
9,COc1ccc(NC(=S)N2CCC(NC(=O)c3cccc(F)c3)CC2)cc1,-5.6% (inactive)
10,O=C(Nc1ccccc1)c1ccc2c(c1)OCCCO2,41.3% (active)
11,COC(=O)N/N=C/c1ccc(/C=N/NC(=O)OC)cc1,-2.42% (inactive)
12,COc1ccc(OCC(=O)Nc2nnc(-c3ccco3)s2)cc1,-4.11% (inactive)
13,O=C(N/N=C/c1ccccn1)c1ccc(S(=O)(=O)N2CCCCCC2)cc1,73.8% (active)
14,O=C(CCl)Nc1cccc(CP(=O)(c2ccccc2)c2ccccc2)c1,-1.7% (inactive)
15,CC(=O)Nc1ccc(NC(=O)C(C)OC(=O)c2ccccc2C(=O)c2ccc(Cl)c([N+](=O)[O-])c2)cc1 (stereo unspecified),8.13% (inactive)
16,COc1ccc(-c2oc3ncn(Cc4ccco4)c(=N)c3c2-c2ccc(OC)cc2)cc1,-1.11% (inactive)
17,CN(C(=O)c1cccc(OC2CCN(S(=O)(=O)N(C)C)CC2)c1)C1CCOC1 (stereo unspecified),16.6% (inactive)
18,CCCNC(=O)c1ccc(N2CCC3(CC2)CC(c2ccc(Cl)cc2)=NO3)c([N+](=O)[O-])c1,-0.889% (inactive)
19,NC(=O)c1cc(S(=O)(=O)N2CCCC2)ccc1OCc1ccc(F)cc1,8.59% (inactive)
20,Cc1ccccc1CN1CCNC(=O)C1CC(=O)NCCC1=CCCCC1 (stereo unspecified),-4.14% (inactive)
21,N#C[C@]1(S(=O)(=O)c2ccccc2)C[C@@H]2ON=C(c3cccc(Br)c3)[C@@H]2C1,0.173% (inactive)

row,SMILES,max response
1,CC1CCN(C(=O)/C(=C\c2ccccc2)NC(=O)c2ccccc2)CC1,-1.41% (inactive)
2,CC(=O)N1c2ccc(S(=O)(=O)N(C)CC(=O)N(C)Cc3ccccc3)cc2CC1C (stereo unspecified),-2.22% (inactive)
3,Cc1cccc(NC(=O)c2cccc(C(F)(F)F)c2)c1,29.9% (active)
4,CCS(=O)(=O)n1nc(-c2ccc(OC)cc2)nc1SC,23.6% (active)
5,Cc1ccnc(N2CCCC(C(=O)NC3CC3)C2)n1 (stereo unspecified),-3.55% (inactive)
6,CS(=O)(=O)c1ccc2nc(NC(=O)C3CCCCC3)sc2c1,9.31% (inactive)
7,O=C(N/N=C/c1cccc(OC(=O)c2ccc([N+](=O)[O-])cc2)c1)c1cccnc1,-7.61% (inactive)
8,CCOC(=O)N1CCC(N2Cc3cccc(C(=O)Nc4c(C)cccc4CC)c3C2=O)CC1,-3.86% (inactive)
9,N=C1C(c2nc3ccccc3[nH]2)=C(O)CN1NC(=O)c1c[nH]c2ccccc12,6.82% (inactive)
10,Cc1ccc(C(=O)NN(CCC#N)C2=NS(=O)(=O)c3ccccc32)cc1,0.601% (inactive)
11,Cc1cc(C(=O)NNC(=O)CCC2CCCCC2)c(C)o1,-7.16% (inactive)
12,C=CCn1c(SCc2c(C)noc2C)nc2sc3c(c2c1=O)CCC(C)C3 (stereo unspecified),-3.64% (inactive)
13,CN(C)/C=N/c1cc(=O)n(C)c(=O)n1CC1CC1,-3.74% (inactive)
14,CC(Sc1cccc[n+]1[O-])C(=O)Nc1cccc(S(=O)(=O)N2CCOCC2)c1 (stereo unspecified),-2.05% (inactive)
15,COCc1cc(=O)[nH]c(SC)n1,-3.39% (inactive)
16,c1ccc(-c2cn3cccnc3n2)cc1,15.7% (active)
17,COCC(=O)N1CCc2ccc(NC(=O)c3ccccc3Cl)cc2C1,-1.85% (inactive)
18,C=C1/C(=C\C=C2\CCCC3(C)C2CCC3C(C)/C=C/C(O)C2CC2)CC(O)CC1O (stereo unspecified),-6.77% (inactive)
19,C/C(=N\Nc1ccc(S(N)(=O)=O)cc1[N+](=O)[O-])c1cccs1,-5.09% (inactive)
20,CC(=O)N1c2ccc(S(=O)(=O)N3CCCC(C(=O)Nc4cccc(F)c4)C3)cc2CC1C (stereo unspecified),-3.59% (inactive)
21,O=C(Nc1ccc(-n2cccn2)cc1)C1CCN(Cc2ccsc2)CC1,1.46% (inactive)

row,SMILES,max response
1,COc1ccc(-c2nc3n(c(=O)c2C#N)CCS3)c(OC)c1,-3.87% (inactive)
2,Cc1noc(C)c1/C=N/Nc1ccc2ccccc2n1,39.1% (active)
3,CC[C@H](C)[C@H](NC(=O)[C@H](Cc1ccc(O)cc1)NC(=O)[C@@H](NC(=O)[C@H](CCCN=C(N)N)NC(=O)[C@@H](N)CC(=O)O)C(C)C)C(=O)N[C@@H](Cc1cnc[nH]1)C(=O)N1CCC[C@H]1C(=O)N[C@@H](Cc1ccccc1)C(=O)O,16% (inactive)
4,Cc1ccc(C2CCN(C(=S)Nc3cccc(Cl)c3)C2)cc1 (stereo unspecified),23.2% (active)
5,CCOc1ccc(S(=O)(=O)Nc2nc3cc(OC)ccc3s2)cc1,-4.35% (inactive)
6,COc1ccc(C(O)(C2CCCCC2)C(CN2CCCC2)c2ccccc2)cc1 (stereo unspecified),-2.99% (inactive)
7,CCOC(=O)CSc1nnc(CNc2ccc(F)cc2)o1,-0.571% (inactive)
8,O=C1C=CC(=O)N1c1ccc(N2CCCCC2)cc1,8% (inactive)
9,O=C(Nc1ccccc1)Nc1ccc(C(F)(F)F)cn1,13% (inactive)
10,Cc1ccc2c(c1)c1ncnc(N3CCc4ccccc4C3)c1n2C,42.1% (active)
11,O=C(NCc1ccccc1)c1onc(CSc2nc3ccccc3[nH]2)c1C(=O)NCc1ccccc1,-0.0609% (inactive)
12,Cc1nc(-c2ccc(F)cc2)c(CC(=O)N2CCN(S(=O)(=O)c3ccc(F)cc3)CC2)s1,-1.12% (inactive)
13,Cc1c(C)n(Cc2ccc(Cl)cc2)c2ccc(C(=O)NCCCN3CCOCC3)cc12,-6.61% (inactive)
14,COc1ccc(/C=C/c2c(-c3cccc(C)c3)oc3ccc(-c4ccc5c(c4)OCO5)cc23)cc1,-3.1% (inactive)
15,Cc1ccc(NC(=O)CN2CCC(C(N)=O)CC2)cc1[N+](=O)[O-],15.7% (active)
16,COCc1cc(=O)[nH]c(-c2ccc(C(F)(F)F)cc2)n1,-0.991% (inactive)
17,Cc1ccc(S(=O)(=O)N2CCN(C(=O)COC(=O)c3c(C)noc3C)CC2)c(C)c1,-2.98% (inactive)
18,COc1cc(NC(=O)C2=CC(c3ccc(C)cc3)=NS(=O)(=O)N2C)cc(OC)c1OC,-1.64% (inactive)
19,Cc1ccc(C(=O)COc2cccc(NC(=O)c3ccco3)c2)cc1,4.03% (inactive)
